# From PubChem
# GPR151 activ = activators of human GPR151, primary screen, cell-based, PathHunter beta-arrestin, luminescence; G-protein coupled receptor 151 (Homo sapiens), Q8TDV0; PathHunter beta-arrestin GPR151 cells; activation, % at 11.2 µM; hit rate 1% among 650,000; in the data active = activation above about 4.9%;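 note: 0% = median of compound wells and 100% = cells with positive control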
# Target sequence (Q8TDV0 whole entry, looked up): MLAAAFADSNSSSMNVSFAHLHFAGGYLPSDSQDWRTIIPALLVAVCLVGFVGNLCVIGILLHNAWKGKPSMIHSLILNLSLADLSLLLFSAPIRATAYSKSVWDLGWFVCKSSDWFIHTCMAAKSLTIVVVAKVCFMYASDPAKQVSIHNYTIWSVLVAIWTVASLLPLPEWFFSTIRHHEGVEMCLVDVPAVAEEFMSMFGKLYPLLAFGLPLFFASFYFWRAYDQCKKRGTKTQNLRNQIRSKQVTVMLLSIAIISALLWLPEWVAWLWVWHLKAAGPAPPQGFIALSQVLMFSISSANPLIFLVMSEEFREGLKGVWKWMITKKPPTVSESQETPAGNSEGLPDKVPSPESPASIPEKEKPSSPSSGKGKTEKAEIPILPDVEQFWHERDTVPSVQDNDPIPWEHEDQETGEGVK
# MITF primary = MITF inhibitors, primary screen, biochemical, AlphaScreen, human. hit rate 0.91% among 650,000. inhibition, % at 2.6 µM. AlphaScreen MITF homodimerization, bead proximity signal; in the data active = inhibition above about 50%;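 note: 0% = vehicle wells with protein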
# TEAD-YAP inh = TEAD-YAP interaction inhibition, primary screen, TEAD-YAP interaction inhibitor project, luminescence, HEK-TIYL cells. TEAD-Gal4/YAP UAS-luciferase luminescence. inhibition, % at 9.12 µM. hit rate 1.4% among 640,000; in the data active = inhibition above about 32%;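 note: 0% = median of test compound wells and 100% = reference inhibitor wells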
# FBW7 activator = FBW7 E3 ligase activators, primary screen, biochemical, AlphaScreen, human. AlphaScreen FBW7–phospho-cyclin E peptide binding, activator screen. F-box/WD repeat-containing protein 7 (Homo sapiens), Q969H0. hit rate 0.13% among 650,000. AID 1259310, 2017. normalized activity (activation), % at 26.1 µM; in the data active = normalized activity above about 1.9%;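 note: purified mutant Fbw7 with reduced substrate affinity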
# MITF inh conf = MITF inhibitors, retest of hits, confirmation, biochemical, AlphaScreen, triplicate | inhibition, % at 2.6 µM | AID 1259372, 2018 | AlphaScreen MITF homodimerization, biotin/His-MITF beads | shares compounds with MITF primary | hit rate 16% among 4,700;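 active = inhibition above a cutoff derived from the DMSO control wells, cut at about 28% in these data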;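 note: 0% = MITF dimer wells with DMSO only; inhibitors lower the bead chemiluminescence by keeping MITF from dimerizing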
# AS interf DR = AlphaScreen optical interference compounds, dose response, counter-screen, biochemical, HTS; hit rate 6% among 480; AlphaScreen optical interference counterscreen, cell-free; IC50, µM; shares compounds with MITF primary; call rule not given here
# AlphaScreen intf2 = AlphaScreen optical interference compounds, counter-screen for MITF inhibitor project, biochemical, triplicate; LysRS AlphaScreen counterscreen, signal interference; hit rate 7.6% among 4,700; shares compounds with MITF primary; inhibition, % at 2.6 µM;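 active = inhibition above a cutoff derived from the DMSO control wells, cut at about 30% in these data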
# * marks the source's active call; other numbers are inactive results; / = not tested or not shown. Shown are actives, neighbours in structure and some others; about 3.5% of the full set was active somewhere.
SMILES,GPR151 activ,MITF primary,TEAD-YAP inh,FBW7 activator,MITF inh conf,AlphaScreen intf2,others
COc1ccc2c(c1)CC(C(=O)Nc1ccc(-c3cn[nH]c3)cc1C(=O)N(C)OC)CO2 (stereo unspecified),-2.7,51.2*,-8.2,-0.1,51.2*,12.8,AS interf DR=>6.48
Clc1ccc(CN2CCN(C3CC4CCC3C4)CC2)cc1 (stereo unspecified),-0.2,78.9*,-8.5,-0.1,15.9,18.5,
O=S(=O)(Cc1ccccc1Cl)NC1CCCCCC1,0.3,0.8,-13.8,0.0,/,/,
CCCCC(CC)CNCC(O)COCc1ccc(OC)c(OC)c1 (stereo unspecified),-0.9,65.4*,4.2,0.2,21.4,26.9,
CC1CCN(Cc2ccc(-c3nnn(CC(=O)Nc4ccc(F)cc4)n3)cc2)CC1,-0.1,87.9*,-0.3,0.1,9.6,15.6,
Cc1cccc(NC(=O)C2CCCN2C(=O)OC(C)(C)C)c1 (stereo unspecified),-0.5,77.5*,-6.8,0.0,5.4,0.7,
CCS(=O)(=O)N1CCN(Cc2c[nH]c3ccccc23)CC1,-2.0,50.6*,11.5,0.1,4.8,9.5,
COc1ccc(S(=O)(=O)N2CCN(CC(=O)c3ccc(OC)c(OC)c3)CC2)cc1,1.4,0.8,-3.2,-0.3,/,/,
CCOC(=O)COc1cc(Cl)c(C2NC(=S)NC(C)=C2C(=O)OCC)cc1OC (stereo unspecified),1.6,1.0,-1.9,-0.1,/,/,
Cc1cc(Cl)c(OCCN2CCNCC2)c(Br)c1,3.4,75.8*,-12.7,-0.2,-5.1,-7.1,
CCOc1ccccc1NC(=O)c1cc(OCC)c(OCC)c(OCC)c1,-0.5,3.2,12.8,0.0,/,/,
C=CCOc1c(Br)cc(/C=C2\NC(=S)NC2=O)cc1OCC,-0.9,11.2,4.9,0.1,/,/,
Fc1ccccc1CN1CCN(Cc2c[nH]c3ccccc23)CC1,2.2,65.4*,14.6,0.2,-2.2,-0.5,
Cn1c(-c2ccc(F)cc2)cnc1NCc1ccccc1,-1.5,59.4*,1.3,0.5,-9.4,-3.0,
COc1cc(CN2CCN(Cc3cccc4ccccc34)CC2)cc(OC)c1,-1.2,73.7*,9.4,-0.2,-11.3,4.0,
Cc1cc(N2C(=O)CSC23C(=O)Nc2ccccc23)ccc1Br (stereo unspecified),0.1,7.0,1.7,-0.6,/,/,
CC(C)c1ccc(C(=O)Nc2ccc(-c3nc4cc(C(C)C)ccc4o3)cc2)cc1,-0.6,6.9,0.9,-0.2,/,/,
COCC1CCCCN1Cc1nc(-c2ccc(OC)c(OC)c2OC)no1 (stereo unspecified),0.6,-7.8,-2.1,-0.1,/,/,
Cc1ccc(NC(=O)c2n[nH]c3ccccc23)cc1Cl,-3.9,4.2,-38.5,0.1,/,/,
CCOC(=O)C1=C(C)N=c2s/c(=C/c3cccs3)c(=O)n2C1c1ccccc1 (stereo unspecified),-0.2,4.3,10.4,-0.1,/,/,
N#Cc1ccc(NC(=O)c2cc(-c3ccc(O)cc3)on2)cc1,-0.2,-15.6,-8.6,2.3*,/,/,
c1ccc(Oc2cccc(OCCCN3CCNCC3)c2)cc1,2.0,31.0,-13.2,-0.5,/,/,
CCOC(=O)C1=C(c2ccc(F)cc2)C(=O)c2ccccc2C1=O,0.0,13.5,26.3,-0.6,/,/,
C(=N\Nc1nnnn1-c1cccc2ccccc12)/c1ccc(OCc2ccccn2)cc1,-0.2,68.9*,14.5,0.1,-2.1,8.9,
Cc1ccc(C(=O)OCc2cn3ccccc3n2)cc1,-1.0,51.1*,-3.8,0.0,10.6,11.7,
SMILES,GPR151 activ,MITF primary,TEAD-YAP inh,FBW7 activator,MITF inh conf,AlphaScreen intf2,others
Cc1csc(=O)n1CCCC(=O)O,0.7,11.6,6.3,0.2,/,/,
COc1ccccc1-n1nc(C(=O)Nc2cnc3ccccc3c2)c2ccccc2c1=O,2.1,5.5,-8.7,0.0,/,/,
CSc1nnc(CNC(=O)c2ccc(Cl)c([N+](=O)[O-])c2)n1-c1ccc(F)cc1,-0.4,1.3,0.3,-0.1,/,/,
O=[N+]([O-])c1ccc(C=Nc2ccc(N=Cc3ccc([N+](=O)[O-])o3)cc2)o1,0.5,36.1,14.2,0.1,/,/,
CC(C)N1CCc2c(sc(NC(=O)Cc3ccccc3)c2C(N)=O)C1,-0.2,2.4,-14.5,0.6,/,/,
COc1ccc(CN2CCN(Cc3ccccc3C(F)(F)F)CC2)c(OC)c1,-0.1,77.6*,7.1,0.5,16.3,14.1,
O=C(/C=C/c1ccco1)NC(=S)Nc1cccc(C(=O)O)c1,-1.4,69.4*,-26.7,-0.8,62.1*,9.8,AS interf DR=>6.48
CCN(CC)c1ccc(C(NC(=O)C(C)C)c2cc(Cl)c3cccnc3c2O)cc1 (stereo unspecified),-1.5,8.2,1.3,0.2,/,/,
CCN(CC(=O)N1CCN(c2ccccc2)CC1)S(=O)(=O)c1ccc2ccccc2c1,-1.2,4.0,3.5,-0.2,/,/,
Cc1ccc(NC(=O)CN2CCC(C(=O)NCc3cccs3)CC2)cc1,-0.2,113.8*,1.3,0.0,-3.6,-3.5,
C=CCC1(NCc2ccco2)CCN(C)CC1,0.3,63.1*,-3.8,-0.1,-0.4,-3.5,
COc1ccc(C(=O)CSc2ncn[nH]2)cc1C,-0.3,69.2*,-15.3,-0.1,7.1,15.3,
Fc1ccc(CN2CCN(CC3CC=CCC3)CC2)cc1 (stereo unspecified),0.6,65.3*,6.9,0.0,-2.3,4.0,
COc1cc(NC(=O)Cc2ccc(Cl)cc2)c(OC)cc1Cl,-0.4,49.8,2.8,0.2,/,/,
CC1(C)C2CCC1(C)C(NCC(O)COc1ccc(C#N)cc1)C2 (stereo unspecified),-0.5,76.8*,4.5,-0.2,-18.4,-4.4,
CCN(CC)c1ncnc2sc(C(=O)Nc3ccc(F)cc3F)c(C)c12,-0.3,-7.3,-0.9,-0.1,/,/,
O=C(Nc1nc2c(s1)COc1ccccc1-2)C1CCCN1S(=O)(=O)c1ccc(Cl)cc1 (stereo unspecified),1.3,51.9*,8.4,-0.1,-0.3,-4.3,
O=C1CCCC2=C1C(c1cccc(Cl)c1)Nc1ccc(C(=O)c3ccccc3)cc1N2 (stereo unspecified),0.1,4.1,70.1*,0.1,/,/,
Cc1c(C(=O)O)[nH]c2c1C(=O)CC(c1ccc(Cl)cc1)C2 (stereo unspecified),-1.2,-7.2,-2.3,-0.1,/,/,
COc1cc(NC(=O)c2ccc3nc(-c4ccccc4)sc3c2)cc(OC)c1OC,1.9,67.6*,-1.1,0.2,6.2,5.2,
COc1ccc(CN2CCN(Cc3ccc(OC)c(Br)c3)CC2)c(OC)c1,0.4,63.1*,-8.9,-0.2,1.8,5.3,
C[C@@H](OCc1ccccc1)[C@@H]1NC(=O)[C@H]2CN(C(=O)NC3CCCCC3)CCN2C1=O,2.7,79.7*,-1.2,-0.5,73.4*,-7.2,AS interf DR=>6.48
CC(C)CN(CCCNC(=O)C1CC(=O)N(C2CCCC2)C1)CC(C)C (stereo unspecified),0.3,10.1,0.0,0.0,/,/,
